# Screens: PubChem, Bradner/Qi Labs at DFCI
# CBX7 inh: CBX7 inhibition, primary AlphaScreen. O95931. AlphaScreen His6-CBX7 / biotin-H3K27me3 peptide binding; active compounds read low. normalised signal (fraction of DMSO) (concentration not given with the values). 66,000 compounds, 1.1% hits; in the data active = normalised signal below about 0.5
# Target sequence (O95931 whole entry, looked up): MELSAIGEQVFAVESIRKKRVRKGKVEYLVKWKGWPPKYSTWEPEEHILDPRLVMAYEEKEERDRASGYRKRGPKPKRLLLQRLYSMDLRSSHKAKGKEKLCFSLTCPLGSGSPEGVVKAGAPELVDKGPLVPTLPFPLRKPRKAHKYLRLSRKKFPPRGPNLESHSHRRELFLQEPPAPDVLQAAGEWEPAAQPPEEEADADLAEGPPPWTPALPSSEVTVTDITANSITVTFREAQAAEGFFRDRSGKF
# A number is an active result; 0 = inactive. Only a selection was taken, and hits are over-represented in it overall.
SMILES,CBX7 inh
CCOC(=O)N1CCC(NC(=O)c2cccc3c2C(=O)N(c2ccc(OC)cc2)C3)CC1,0.47
Clc1ccccc1-c1nc(NCc2ccccc2)nc2ccc(Br)cc12,0
Cc1cccc(N2C(=O)CC(NCc3ccc(S(N)(=O)=O)cc3)C2=O)c1 (stereo not given),0
COc1ccc(CN2C(=O)N(c3ccc(F)cc3)C(=O)C2CC(=O)Nc2ccc(F)c(F)c2)cc1 (stereo not given),0
O=C(O)c1ccc(-c2nc(-c3ccc(C(=O)c4ccc(F)cc4)cc3)c(-c3ccc(F)cc3)[nH]2)cc1,0
COc1ccccc1-c1nnc(NC(=O)c2ccc(S(=O)(=O)N(C)Cc3ccccc3)cc2)o1,0.00085
O=C(Nc1ccc(Br)cc1)Nc1ccc2snnc2c1,0
Cc1c(NC(=O)c2ccccc2F)cccc1-c1nc2cc(Cl)ccc2o1,0
Cc1cc(Nc2cccc(C(F)(F)F)c2)nc(N2CCOCC2)n1,0
COC(=O)c1c[nH]n2c(NC3CCC(C)CC3)c(-c3ccc(OC)c(OC)c3)nc12 (stereo not given),0.269
CC1CCCN(S(=O)(=O)c2ccc(C(=O)Nc3nnc(-c4cccs4)o3)cc2)C1 (stereo not given),0
COCc1cc(=O)[nH]c(Nc2nc3ccccc3o2)n1,0.117
O=C(O)c1cccc(Nc2nc(-c3ccncc3)cs2)c1,0
O=C(Nc1ccc(Br)cc1F)C1=CCN(S(=O)(=O)c2ccc(F)cc2)CC1,0
Cc1c(-c2ccccc2)nc2sc3c(c2c1N)CCCCC3,0
Cc1ccc2nc(-c3cccnc3)c(Nc3ccc4c(c3)OCCO4)n2c1,0
CC1(C)CC(=O)c2cc(C(=O)NCCCO)c(=O)n(-c3ccc(Cl)cc3)c2C1,0
Nc1nonc1C(=O)NCCNS(=O)(=O)Cc1ccccc1,0
CN(C1CCCCC1)S(=O)(=O)c1ccc(C(=O)Nc2ccccc2-c2nc3ccccc3[nH]2)cc1,0
COc1ccc(CNC(=O)CCc2nc3sc4c(c3c(=O)[nH]2)CCCC4)cc1,0
COc1ccc(Nc2nc(N3CCCC3)c3ccccc3n2)cc1,0.49
O=C(CCc1nc(-c2ccccc2F)no1)NC1CC1,0
CCn1c(=O)c(C(=O)NC(C)c2ccccc2)c(O)c2ccccc21 (stereo not given),0
Cc1ccc2nc(-c3ccncc3)c(Nc3ccc4c(c3)OCO4)n2c1,0
COc1cccc(Nc2nc(-c3ccccc3)c3cc(Br)ccc3n2)c1,0
SMILES,CBX7 inh
O=C(NC1CCCCC1)c1ccc2c(=O)n3c(nc2c1)CCCCC3,0
CCOc1ccc(C2C(N3C(=O)c4ccccc4C3=O)C(=O)N2c2ccc(Br)c(C)c2)cc1 (stereo not given),0
CCc1ccc(-c2csc(Nc3ncccn3)n2)cc1,0
Cc1cccc(N2CCN(C(=O)c3cc(-c4ccncc4)nc4ccccc34)CC2C)c1 (stereo not given),0.41
CC1CN(S(=O)(=O)c2ccc(C(=O)Nc3nnc(-c4cccs4)o3)cc2)CC(C)O1 (stereo not given),0
CCOC(=O)c1cnc2ccc(OCC)cc2c1Nc1ccc2c(c1)OCCO2,0
N#Cc1nc(COc2ccc(Cl)cc2)oc1N1CCCCCC1,0.37
O=S(=O)(c1ccc(Cl)cc1)N(CCCN1CCOCC1)Cc1cccs1,0.49
COc1ccc(NC2c3ncccc3C(=O)N2Cc2ccc(F)cc2)cc1 (stereo not given),0
Cc1ccc(OCc2nc(C#N)c(N3CCN(c4ccccc4)CC3)o2)cc1,0.458
O=C(NCCc1ccccc1Cl)c1cc(-c2ccccc2)nc2ccccc12,0
CCN1CCN(C(c2ccc(OC)c(OC)c2)c2sc3nc(C)nn3c2O)CC1 (stereo not given),0
Cc1ccc(Nc2cc(C(=O)NCc3ccccn3)c3ccccc3n2)c(C)c1,0
O=C1c2ccc(N3Cc4ccccc4C3)cc2C(=O)N1c1ccc(Cl)c(Cl)c1,0
COc1ccc(OCc2nc(C#N)c(N3CCN(c4ccc(OC)cc4)CC3)o2)cc1,0
COc1ccc(NC(=O)c2c(NCc3cccnc3)sc3c2CCC(C)C3)c(OC)c1 (stereo not given),0.462
COc1ccc(OC)c(NC(=O)c2c(NCc3cccnc3)sc3c2CCCC3)c1,0
COc1ccccc1C(NC(=O)C(C)C)c1cc(Cl)c2cccnc2c1O (stereo not given),0
COc1ccc(-c2[nH]ncc2-c2ccc(Br)cc2)c(O)c1,0
CCOC(=O)c1cnc2c(OC)cccc2c1Nc1ccc(CC)cc1,0
CCC1CCCCN1S(=O)(=O)c1ccc(C(=O)Nc2nnc(-c3ccc(OC)cc3)o2)cc1 (stereo not given),0
O=C(Nc1cc(C(F)(F)F)ccc1Cl)c1cc(-c2ccc3c(c2)OCO3)on1,0
CN(C)CC(=O)Nc1c2c(nc3c1CCC3)CCCC2,0.231
CCOC(=O)c1cnc2ccc(OCC)cc2c1N1CCCCCC1,0
Cc1ccc(NC(=O)CSc2nccn2-c2ccc(Cl)cc2)cc1,0
SMILES,CBX7 inh
CCOc1ccc(NC(=O)CSc2nc(NC3CCCCC3)c3ccccc3n2)cc1,0
CCC(C)NC(=O)C1c2ccccc2C(=O)N1Cc1ccc(OC)cc1 (stereo not given),0
O=C(CCc1cn(Cc2ccccc2)c2ccccc12)NCCc1ccc(Cl)cc1,0
O=C(CSc1ncnc2sc(-c3ccccc3)cc12)Nc1c(Cl)cccc1Cl,0
Cc1ccnc(Nc2nc(-c3ccc(C(C)C)cc3)cs2)c1,0
COc1ccc(-c2cc3ccccc3n2CC(O)CN2CCCCCC2)cc1 (stereo not given),0
CCc1nnc(NC(=O)c2ccc(S(=O)(=O)N3CCc4ccccc4C3)cc2)o1,0
O=C(NC1CCCC1)C1c2ccccc2C(=O)N1c1ccc(Cl)cc1 (stereo not given),0
CCCCN(CC)S(=O)(=O)c1ccc(C(=O)Nc2nc(-c3ccccn3)cs2)cc1,0.477
O=C(CSc1nnnn1-c1ccc(Cl)cc1)Nc1ccccc1Cl,0
CCC(C)NC(=O)CCc1c(C)nc2cc(-c3ccccc3OC)nn2c1C (stereo not given),0
CC1CCN(c2oc(COc3cccc(Cl)c3)nc2C#N)CC1,0
COc1cc(OC)cc(-n2nc(C(=O)Nc3cc(C)ccc3OC)c3ccccc3c2=O)c1,0
CC(C)CCNC(=O)CN1C(=O)COc2ccc(S(=O)(=O)N3CCC(C)CC3)cc21,0
CCN(CCCNC(=O)CCc1nc(-c2ccc(OC)cc2)no1)c1cccc(C)c1,0.42
COc1ccc2[nH]c(C)c(CCNS(=O)(=O)c3ccc(C4CCCCC4)cc3)c2c1,0
COc1ccccc1NC(=O)N1CCN(c2ccc3nnc(-c4ccccc4)n3n2)CC1,0
COc1ccc(-c2nc3cnccn3c2NC2CCCCC2)cc1,0
CN(Cc1ccccc1)S(=O)(=O)c1ccc(C(=O)Nc2nnc(-c3ccc(F)cc3)o2)cc1,0.14
COc1ccc(NC(=O)c2c[nH]n3c(=O)cc(C4CCN(C(=O)OC(C)(C)C)CC4)nc23)cc1OC,0
COC(CNC(=O)c1cc(-c2cccnc2)nc2ccc(S(=O)(=O)N3CCCCCC3)cc12)OC,0
Cc1ccc(Cn2c(=O)cc(C(=O)NCCc3ccccc3)c3ccccc32)cc1,0
COC(=O)c1c[nH]n2c(NC3CCC(C)CC3)c(-c3ccc(OC(C)C)c(OC)c3)nc12 (stereo not given),0.12
CCOc1cc(O)c(-c2[nH]ncc2Oc2ccccc2)cc1CC,0
CCOC(=O)c1cnc2cc(C(F)(F)F)ccc2c1N1CCN(c2ccccc2OC)CC1,0
CCCCN(CCCNC(=O)c1cc(=O)[nH]c2ccccc12)Cc1ccccc1,0
COc1cccc(-n2ccnc2SCC(=O)Nc2ccc(OC)cc2OC)c1,0
